From PubChem BioAssay
The list is not random: actives were taken first. Their share in the collection is about 4.1%.
hgDAF12 agonist: hgDAF-12 agonism, primary luciferase screen | HEK293 GAL4-hgDAF12 UAS-luciferase reporter, agonist luminescence; normalized to butyrate control | activation, % at 6.8 µM | 1.8% of 370,000 active | AID 687014;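 active = activation above a cutoff set at the mean of all screened compounds plus 3 SD, cut at about 10% in these data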;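 note: 0% = DMSO wells and 100% = sodium butyrate wells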
DAX1 inh-1: DAX1 (NR0B1) inhibition, primary screen. HEK293T StAR-luciferase reporter, SF-1/DAX-1 repression relief. inhibition, % at 6.8 µM. 1.1% of 370,000 active;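 active = inhibition above the mean over all tested compounds plus 3 SD, cut at about 3.6% in these data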;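 note: 0% = DAX-1 cells with DMSO and 100% = cells lacking DAX-1 with DMSO; higher inhibition means more luminescence from relief of DAX-1 repression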
ssDAF-12 act: activates DAF-12 receptor from parasite S. stercoralis; HEK293 ssDAF-12/GRIP1 lit1-tk-luc reporter, luminescence; % of 3 µM dafachronic acid response; activation, % at 6.8 µM; 1% of 370,000 active; AID 652126;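 active = activation above the mean over all tested compounds plus 3 SD, cut at about 0.9% in these data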;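 note: 0% = DMSO-only wells and 100% = 3 µM delta7-dafachronic acid wells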
hcDAF-12 act: activators of H. contortus DAF-12 nuclear receptor; HEK293 hcDAF-12 lit1-tk-luc reporter, luminescence; 0% DMSO, 100% Δ7-dafachronic acid; activation, % at 6.8 µM; 1.4% of 370,000 active; AID 652067;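 active = activation above the mean of all tested compounds plus 3 SD, cut at about 5.5% in these data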;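 note: 100% = response to 3 µM Δ7-dafachronic acid high control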
DAX1 inh-2: inhibits human nuclear receptor DAX1; P51843; HEK293 Gal4-DAX1 luciferase reporter, luminescence; inhibition, % at 6.75 µM; 0.99% of 340,000 active;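 active = inhibition above the mean over all tested compounds plus 3 SD, cut at about 4.2% in these data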;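 note: 0% = DAX1-transfected cells with DMSO and 100% = empty-vector control cells with DMSO; inhibition shows as a rise in luminescence from relieved DAX1 repression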
Target sequence (P51843 207-470 limits assumed): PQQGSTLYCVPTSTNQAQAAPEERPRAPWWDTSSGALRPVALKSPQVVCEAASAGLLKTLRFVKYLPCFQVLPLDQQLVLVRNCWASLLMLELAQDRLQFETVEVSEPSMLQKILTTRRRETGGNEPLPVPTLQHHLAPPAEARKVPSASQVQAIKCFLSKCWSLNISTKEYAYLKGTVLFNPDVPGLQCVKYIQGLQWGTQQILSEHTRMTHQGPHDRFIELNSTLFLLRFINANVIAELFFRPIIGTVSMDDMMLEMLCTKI
Active calls of the source: *; . = not tested or not shown.

SMILES | hgDAF12 agonist | DAX1 inh-1 | ssDAF-12 act | hcDAF-12 act | DAX1 inh-2
COC(=O)c1sccc1NC(=O)Nc1ccc(Cl)c(Cl)c1 | 11.0* | 1.1 | -0.2 | 4.4 | 3.9
COc1cc(NC(=O)C2CCCN(S(=O)(=O)c3ccccc3[N+](=O)[O-])C2)cc(OC)c1 (stereo not given) | -4.3 | -1.1 | -1.5 | -2.7 | .
COCCCN1C(=O)[C@H](CC(=O)N2CCCC2)[C@]2(C(=O)OC)CCCCC=C12 | 0.3 | -0.2 | -1.0 | 1.2 | .
COCCCN1C(=O)[C@H](CC(=O)N2CCSCC2)[C@]2(C(=O)OC)CCCCC=C12 | 0.7 | -0.4 | -1.1 | 0.2 | .
CCCCNCc1nc2ccccc2c(=O)[nH]1 | 1.5 | -0.3 | -0.7 | -0.6 | -0.6
COC(=O)c1sc(NC(=O)CSc2nnc(Cn3nnc4ccccc43)n2C)nc1C | 1.1 | -0.2 | 1.1* | 0.9 | 0.3
Cc1ccc(Cc2c(-c3cccc(Br)c3)nc3ccc(C)cn23)cc1 | 11.8* | 2.6 | 0.8 | 3.7 | .
CCOC(=O)N1CCN(C(=S)NC(C)(C)C)CC1 | 1.9 | 0.7 | -1.3 | -1.5 | 5.2*
COc1ccc(CC(=O)NCc2n[nH]c(=S)n2-c2ccc(F)cc2)cc1 | -5.7 | 0.1 | -1.1 | 0.1 | 1.0
O=C(O)/C=C/C(=O)Nc1nccs1 | 2.0 | 0.0 | -0.5 | 2.7 | -1.1
CC[C@H](CCCc1ccccc1OC)CCS(=O)(=O)N(C)C | -0.7 | -2.1 | -2.0 | -2.3 | .
CC(C)(C)NC(=O)C(c1ccccc1F)n1c(=O)c(-c2ccco2)nc2ccccc21 (stereo not given) | 1.5 | 4.3* | -1.2 | 0.9 | .
CCCCCN1CCCCC(NC(=O)c2cccc(F)c2)C1=O (stereo not given) | 2.7 | 0.2 | -1.3 | -1.1 | .
COc1ccc(C(=O)c2ccc(Br)cc2)cc1 | 3.1 | 0.6 | -1.4 | -0.7 | 1.8
COc1ccc(-c2nnn(CC(=O)N(CCCN3CCOCC3)C(C(=O)NC3CCCC3)c3ccc(C)o3)n2)cc1 (stereo not given) | 3.1 | -0.1 | -1.7 | -0.8 | 2.0
COc1ccc(C(=O)CC(Sc2ccccc2N)c2ccc(OC)cc2)cc1 (stereo not given) | 9.5 | 4.1* | 0.6 | 4.7 | 2.4
CC(C)[C@H](NC(=O)OCc1ccccc1)C(=O)OCC(=O)N1CCCCC1 | 12.2* | 0.4 | -0.3 | 2.4 | 0.3
O=C(NCCCN1CCc2ccccc2C1)C1CCN(S(=O)(=O)N2CCCC2)CC1 | 1.0 | 0.3 | 0.0 | 5.8* | -0.8
C[C@H]1[C@@H](OC(=O)Nc2ccc(Cl)cc2)CC[C@@]23CCCN2C(=O)CCC[C@@H]13 | -0.1 | . | -1.5 | -1.5 | .
COC(=O)C1=C(C)N(Cc2cccc(C(F)(F)F)c2)C(=NCc2ccc(OC)cc2)NC1c1ccccc1C(F)(F)F (stereo not given) | 1.4 | -0.5 | -1.0 | 2.2 | .
O=C(NNC(=O)c1ccccc1Br)c1ccc(Cl)cc1 | 0.3 | 0.4 | -1.1 | -3.2 | 0.6
CCCCCCNC(=O)C1CSCCS(=O)(=O)N1Cc1ccc(C)cc1 (stereo not given) | -0.6 | 0.5 | -1.0 | 0.4 | .
Cc1cc(OCc2cc(C(=O)N(C)Cc3ccccn3)no2)cc(C)c1Cl | 11.3* | 1.1 | -0.3 | 1.1 | 1.4
O=C(NC1CCCCC1)C(c1ccnc2ccccc12)n1c(=O)c(-c2ccco2)nc2ccccc21 (stereo not given) | 4.1 | 1.7 | 1.1* | 2.0 | .
COC(=O)CCc1nc2ccccc2[nH]c1=O | 2.8 | 0.6 | -1.5 | -0.6 | -0.7
SMILES | hgDAF12 agonist | DAX1 inh-1 | ssDAF-12 act | hcDAF-12 act | DAX1 inh-2
CN(C(=O)c1ccco1)c1nc(-c2ccccc2)cs1 | 11.2* | 3.7* | 0.5 | 5.9* | 2.9
COc1ccc(-c2ccc(OC)cc2)cc1 | 1.4 | -0.1 | -0.4 | 0.8 | 1.9
O=C(Nc1cccc(F)c1)OCCCN1CCC2(CCC(c3ccccc3)CC2)C1 (stereo not given) | 0.9 | 0.1 | -1.3 | -1.1 | .
Cc1ccc(S(=O)(=O)Nc2nc3ccccc3s2)cc1 | 2.5 | -0.2 | -0.5 | 2.5 | -0.1
COc1ccc(CN2CN3Cc4ccccc4C3CS2(=O)=O)cc1 (stereo not given) | -1.1 | -1.6 | -0.2 | 4.7 | .
Cc1ccc(NC(=O)NC2CCCCC2)cc1Cl | 12.4* | 1.9 | 0.2 | 1.9 | 3.5
N#CC1=C(N)SC(N)=C(C#N)C1c1ccnc2ccccc12 | -0.9 | 0.2 | -0.2 | 2.9 | -0.1
O=C(CNC(=O)c1ccco1)Nc1ccc(N2CCCCCC2)cc1 | 10.0 | 0.9 | -1.1 | 0.1 | 4.7*
CC(=O)c1cccc(NC(=O)c2ccoc2C)c1 | -2.6 | -0.3 | -1.4 | -1.0 | 0.0
Cc1cc2c(c(C)c1CCO[C@@H]1O[C@H](CO)[C@@H](O)[C@H](O)[C@H]1O)C(=O)[C@@H](C)[C@@H]2O | 1.0 | 0.2 | -0.6 | -0.7 | -0.8
Cc1cc(C(=O)O)ccc1N/C=C1\CCCC(C)C1=O (stereo not given) | 10.7* | 2.0 | 0.9 | 3.1 | -1.0
Cc1ccc(C(=O)C(OC(=O)CCC(=O)Nc2cccc(C)c2)c2ccccc2)cc1 (stereo not given) | 0.2 | 0.0 | -0.1 | 0.2 | 4.7*
CC1=Cc2ccccc2C(C#N)N1C(=O)c1ccccc1 (stereo not given) | 1.2 | 0.4 | -1.3 | -0.2 | 1.1
O=c1c(-c2ccccc2)n[nH]c2ccccc12 | 10.5* | 1.9 | 0.8 | 5.1 | 2.0
COc1ccc(NC(=O)c2cccc3ccccc23)cc1 | 11.3* | -0.5 | -1.2 | 0.8 | 0.2
Cc1ccccc1NC(=O)c1ccc2c(c1)N(C)CCS2 | 11.9* | 3.6* | -0.8 | 1.6 | 2.3
C/C(CCc1ccco1)=N\NC(=O)CNc1c(Br)cc(Br)cc1Br | 2.5 | -0.2 | -0.7 | 0.3 | 6.8*
CC(=O)[C@@H]1[C@@H](C(=O)c2ccc(F)cc2)[C@]2(C(=O)Nc3ccccc32)[C@H]2C=Cc3cc(F)ccc3N12 | -0.5 | -0.5 | 1.5* | 3.5 | -1.5
COc1cc2c(cc1NC(=O)c1ccco1)CCCC2 | 6.5 | 1.0 | -0.4 | 5.7* | 1.8
CC(C)c1ccc2oc(-c3cc(N)ccc3O)nc2c1 | -8.2 | -1.1 | -1.9 | -0.3 | -1.2
Cn1c(=O)[nH]c(=O)c2c1nc(CN1CCN(c3cccc(Cl)c3)CC1)n2CCc1ccccc1 | 0.1 | -0.4 | -1.8 | -1.8 | -0.3
CC(=O)Nc1sc(N/N=C/c2ccccc2)nc1-c1ccc(C)cc1 | 4.4 | 1.0 | -0.8 | 1.9 | 5.0*
CCOc1ccc(-n2c(SCC(=O)Nc3cccc4ccccc34)nnc2-c2ccccc2)cc1 | -1.4 | -0.2 | -1.4 | 1.2 | .
CN(C(=O)c1ccccc1OCC(=O)Nc1ccc(Br)cc1)c1ccccc1 | 3.8 | -1.5 | 1.0* | -2.8 | .
COc1cc(NC(=O)C2CCCN(S(=O)(=O)c3ccc(Br)s3)C2)cc(OC)c1 (stereo not given) | -2.1 | -0.3 | -0.9 | -3.2 | .
O=C(O)c1[nH]c2ccccc2c1NS(=O)(=O)Cc1ccccc1 | 0.9 | -0.9 | 0.2 | 6.0* | 2.5
Cn1cccc1C(=O)OCC(=O)NC1CCS(=O)(=O)C1 (stereo not given) | -0.6 | 0.4 | 2.5* | 1.1 | 2.0
